The source made the active and inactive calls.
Experiments:
[1] = optical density shifts of acrAB sulA E. coli – strain DRC41, OD650, 48 h, E. coli filamentation inducer project, primary screen (AID 1152); conditions: higher = more signal, called active from +8 up or from −8 down;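 also: E. coli MC1000 strain DRC41 lacking acrAB efflux pump and sulA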
[2] = probe aLefty1 binding on compound microarray – biochemical, small-molecule microarray, 635/667 nm fluorescence, primary screen (AID 1153); conditions: higher = more signal;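 also: score merges spot fluorescence with signal-to-noise ratio from the scanned slide images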
[3] = plasmodial surface anion channel blockers, osmotic lysis – cell-based, P. falciparum Indochina, OD700, 1 h, primary screen (AID 1154); conditions: P. falciparum Indochina infected RBC osmotic lysis, higher = more signal, called active from +8 up or from −8 down
[4] = plasmodial surface anion channel blockers, osmotic lysis – cell-based, P. falciparum Indochina, OD700, 2 h, primary screen (AID 1155);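 also: lysis reports solute entry through the parasite surface anion channel PSAC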; conditions: P. falciparum Indochina infected erythrocytes, higher = more signal, called active from +8 up or from −8 down
[5] = changes in parasitized red cell lysis, either direction – P. falciparum Indochina, OD700, 3 h, PSAC antagonist project, primary screen (AID 1156); conditions: P. falciparum-infected erythrocytes, osmotic lysis, higher = more signal, called active from +8 up or from −8 down
[6] = plasmodial surface anion channel blockers, osmotic lysis – cell-based, P. falciparum Indochina, OD700, 18 h, primary screen (AID 1157); conditions: P. falciparum Indochina infected erythrocytes, osmotic lysis OD700, 18 h; higher = more signal, called active from +8 up or from −8 down
[7] = S6 kinase pathway phospho-S6 level changes – cell-based, A549, cytoblot, luminescence, serum-stimulated, primary screen (AID 1158); conditions: 5 h, higher = more signal;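 also: serum-stimulated A549 lung adenocarcinoma cells; signal is phosphorylated S6 detected by cytoblot immunostaining with HRP secondary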
[8] = biological target: NADPH oxidase 2 (Homo sapiens) (UniProt P04839); assay: compounds shifting NOX2 Amplex Red fluorescence – cell-based, HEK293-NOX2, PMA-stimulated, NOX inhibitor project, primary screen (AID 1159); conditions: 45 min, higher = more signal, called active from +8 up or from −8 down; also: test concentration not given here
[9] = biological target: NADPH oxidase 4 (Homo sapiens) (UniProt Q9NPH5); assay: compounds shifting NOX4 Amplex Red fluorescence – cell-based, HEK293-NOX4, tetracycline-induced, NOX inhibitor project, primary screen (AID 1160); conditions: HEK293-NOX4, Amplex Red H2O2 fluorescence, 45 min; higher = more signal, called active from +8 up or from −8 down
[10] = biological target: NADPH oxidase 5 (Homo sapiens) (UniProt Q96PH1); assay: compounds shifting NOX5 Amplex Red fluorescence – cell-based, HEK293-NOX5, NOX inhibitor project, primary screen (AID 1161); conditions: HEK293-NOX5, ionomycin, 45 min, higher = more signal
[11] = compound effects on lung adenocarcinoma cell viability – A549, calcein-AM fluorescence, 48 h, basal, profiling panel (AID 1162); conditions: higher = more signal; also: test concentration not given here
[12] = compound effects on differentiated 3T3-L1 adipocyte viability – cell-based, 3T3-L1 adipocytes, calcein-AM fluorescence, 48 h, basal, profiling panel (AID 1163); conditions: 3T3-L1 adipocytes viability, higher = more signal; also: test concentration not given here
[13] = compound effects on hepatocellular carcinoma cell viability – HepG2, calcein-AM fluorescence, 48 h, basal, profiling panel (AID 1164); conditions: higher = more signal; also: test concentration not given here
[14] = compound effects on multiple myeloma cell viability – MM1S, calcein-AM fluorescence, 48 h, basal, profiling panel (AID 1165); conditions: higher = more signal; also: test concentration not given here
[15] = calcein-AM signal in unstimulated myeloma cells – cell-based, calcein-AM fluorescence, 48 h, PK04 Diversity Set, profiling panel (AID 1166); conditions: RPMI8226 myeloma viability, higher = more signal;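 also: cells grown under basal conditions without added stimulus; test concentration not given here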
[16] = JC-1 mitochondrial signal, unstimulated HepG2 cells – cell-based, JC-1 fluorescence, 24 h, 100 nL compound, profiling panel (AID 1167); conditions: HepG2 mitochondrial potential, higher = more signal; also: test concentration not given here
[17] = JC-1 mitochondrial signal, unstimulated adipocytes – cell-based, JC-1 fluorescence, 3T3-L1 adipocytes, 24 h, 100 nL compound, profiling panel (AID 1168); conditions: JC-1 mitochondrial fluorescence, higher = more signal, called active from +8 up or from −8 down; also: test concentration not given here
[18] = JC-1 mitochondrial signal, unstimulated myeloma cells – cell-based, JC-1 fluorescence, RPMI8226, 24 h, 100 nL compound, profiling panel (AID 1169); conditions: JC-1 mitochondrial potential fluorescence, higher = more signal; also: test concentration not given here
[19] = JC-1 mitochondrial signal, unstimulated MM1S myeloma – cell-based, JC-1 fluorescence, 24 h, 100 nL compound, profiling panel (AID 1170); conditions: MM1S mitochondrial potential, higher = more signal; also: test concentration not given here
[20] = resazurin metabolic signal in A549 cells – cell-based, resazurin fluorescence, 24 h, PK04 Diversity Set, profiling panel (AID 1171); conditions: A549 viability, higher = more signal, called active from +8 up or from −8 down; also: test concentration not given here

NADPH oxidase 4 (Homo sapiens), sequence (Q9NPH5 whole entry, looked up): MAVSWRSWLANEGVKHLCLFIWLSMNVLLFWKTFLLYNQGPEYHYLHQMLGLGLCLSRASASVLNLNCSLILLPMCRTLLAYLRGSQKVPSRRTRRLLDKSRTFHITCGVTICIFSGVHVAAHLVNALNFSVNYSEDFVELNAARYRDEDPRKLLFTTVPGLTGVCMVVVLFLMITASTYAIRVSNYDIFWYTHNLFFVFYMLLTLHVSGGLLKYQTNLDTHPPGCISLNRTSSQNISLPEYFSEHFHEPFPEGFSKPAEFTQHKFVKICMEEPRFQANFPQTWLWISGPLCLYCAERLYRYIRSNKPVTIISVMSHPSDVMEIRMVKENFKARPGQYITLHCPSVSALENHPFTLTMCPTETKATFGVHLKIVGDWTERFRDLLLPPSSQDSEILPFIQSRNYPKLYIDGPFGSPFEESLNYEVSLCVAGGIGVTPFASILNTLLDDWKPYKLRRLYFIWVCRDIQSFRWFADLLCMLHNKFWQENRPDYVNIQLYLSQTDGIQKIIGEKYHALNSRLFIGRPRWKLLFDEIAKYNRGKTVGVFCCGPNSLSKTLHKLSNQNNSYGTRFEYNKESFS
NADPH oxidase 2 (Homo sapiens), sequence (P04839 whole entry, looked up): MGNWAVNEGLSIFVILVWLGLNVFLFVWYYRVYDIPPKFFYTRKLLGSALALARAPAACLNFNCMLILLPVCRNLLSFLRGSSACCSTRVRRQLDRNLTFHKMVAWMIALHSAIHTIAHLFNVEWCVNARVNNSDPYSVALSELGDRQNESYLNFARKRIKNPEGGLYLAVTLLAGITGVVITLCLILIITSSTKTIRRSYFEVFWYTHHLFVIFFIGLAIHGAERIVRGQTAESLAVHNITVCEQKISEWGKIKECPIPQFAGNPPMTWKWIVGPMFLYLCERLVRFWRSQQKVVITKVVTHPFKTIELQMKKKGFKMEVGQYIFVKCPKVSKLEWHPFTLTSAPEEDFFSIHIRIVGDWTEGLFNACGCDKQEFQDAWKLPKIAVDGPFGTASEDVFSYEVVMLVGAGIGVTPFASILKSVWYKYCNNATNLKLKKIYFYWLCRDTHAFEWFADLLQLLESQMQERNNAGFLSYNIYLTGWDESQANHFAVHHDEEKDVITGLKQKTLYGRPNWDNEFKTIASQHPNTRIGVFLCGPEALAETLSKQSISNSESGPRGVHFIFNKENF
NADPH oxidase 5 (Homo sapiens), sequence (Q96PH1 whole entry, looked up): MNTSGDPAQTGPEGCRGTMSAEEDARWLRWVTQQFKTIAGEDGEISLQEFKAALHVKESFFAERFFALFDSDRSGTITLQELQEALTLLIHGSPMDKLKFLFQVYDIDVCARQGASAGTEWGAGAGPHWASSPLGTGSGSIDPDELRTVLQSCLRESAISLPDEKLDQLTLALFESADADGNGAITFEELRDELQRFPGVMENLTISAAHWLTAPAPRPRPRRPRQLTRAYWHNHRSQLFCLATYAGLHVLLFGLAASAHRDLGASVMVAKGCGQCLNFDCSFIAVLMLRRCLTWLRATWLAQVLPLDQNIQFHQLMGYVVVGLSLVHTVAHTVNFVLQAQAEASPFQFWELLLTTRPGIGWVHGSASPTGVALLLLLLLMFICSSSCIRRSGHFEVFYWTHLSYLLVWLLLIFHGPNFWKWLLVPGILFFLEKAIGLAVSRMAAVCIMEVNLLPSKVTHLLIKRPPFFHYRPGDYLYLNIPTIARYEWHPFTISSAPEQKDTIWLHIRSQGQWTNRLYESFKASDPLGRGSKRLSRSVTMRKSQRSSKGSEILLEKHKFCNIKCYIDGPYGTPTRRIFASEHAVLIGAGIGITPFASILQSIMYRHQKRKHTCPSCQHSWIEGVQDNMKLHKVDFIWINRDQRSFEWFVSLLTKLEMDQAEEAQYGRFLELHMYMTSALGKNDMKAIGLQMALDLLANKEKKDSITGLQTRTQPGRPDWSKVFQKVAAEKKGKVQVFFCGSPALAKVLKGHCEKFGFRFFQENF

SMILES	z-score [1]	composite z-score [2]	z-score [3]	z-score [4]	z-score [5]	z-score [6]	z-score [7]	z-score [8]	z-score [9]	z-score [10]	z-score [11]	z-score [12]	z-score [13]	z-score [14]	z-score [15]	z-score [16]	z-score [17]	z-score [18]	z-score [19]	z-score [20]
CC(C)=CCCC(C)=CCON=C1[C@H]2CCn3c(=O)n(-c4ccccc4)c(=O)n3[C@H]2[C@H](O)[C@@H]2O[C@H]12	-0.484 (inactive)	0.688	4.93 (inactive)	0.635 (inactive)	2.07 (inactive)	0.695 (inactive)	0.897	0.856 (inactive)	0.577 (inactive)	-0.799	-0.603	-0.141	-0.838	-2.89	-1.47	-1.07	-0.462 (inactive)	-0.247	-1.81	-1.33 (inactive)
COC(=O)[C@H](C)NC(=O)CCC1CC(OC(=O)NCc2ccc3c(c2)OCO3)CC2(CCCC(COC(=O)NCCC(C)C)O2)O1 (stereo not given in full)	-1.06 (inactive)	0.0774	19.8 (active)	4.71 (inactive)	0.3 (inactive)	0.638 (inactive)	0.392	0.738 (inactive)	0.437 (inactive)	0.284	-0.121	0.114	-1.19	-3.18	-2.13	-0.523	-0.452 (inactive)	-0.253	0.177	0.442 (inactive)
CC(C)C(=O)N[C@H]1CCCN1C(=O)C=Cc1ccccc1	-1.05 (inactive)	0.271	1.35 (inactive)	0.627 (inactive)	0.632 (inactive)	0.346 (inactive)	-0.53	0.679 (inactive)	0.913 (inactive)	-0.732	-0.0724	-0.578	0.176	-0.903	-0.1	-0.541	-0.288 (inactive)	0.6	-0.0562	0.182 (inactive)
CO[C@@H](C1CCCCC1)[C@@H](C)[C@H](OCc1cccc(Br)c1)[C@@H](C)CO	-0.409 (inactive)	-0.401	2.08 (inactive)	1.29 (inactive)	-1.8 (inactive)	0.957 (inactive)	-0.337	-0.787 (inactive)	0.0443 (inactive)	-2.45	-2.34	-0.348	-2.22	-3.02	-4.04	-4.59	0.408 (inactive)	-1.11	-0.184	-1.21 (inactive)
C[C@@H]1CC[C@@H](C(=O)O)N[C@H]1c1cccc(N2CCOCC2)c1	0.563 (inactive)	-0.0984	-0.0136 (inactive)	0.18 (inactive)	0.468 (inactive)	0.247 (inactive)	0.778	-0.438 (inactive)	0.65 (inactive)	0.252	1.03	-0.219	0.0881	0.401	1.07	1.66	0.631 (inactive)	-0.157	-0.144	0.148 (inactive)
CCN1C(=O)[C@H]2[C@H]3[C@H](O)[C@H](O)CC(=NO[C@@H]4O[C@H](COC(C)=O)[C@@H](OC(C)=O)[C@H](OC(C)=O)[C@H]4OC(C)=O)[C@@H]3CC[C@H]2C1=O	0.59 (inactive)	0.227	0.202 (inactive)	0.195 (inactive)	-0.519 (inactive)	0.319 (inactive)	-0.639	0.357 (inactive)	0.722 (inactive)	-0.0344	0.13	-0.81	-0.145	-1.29	-1.05	-0.611	-1.51 (inactive)	0.69	-0.654	-0.959 (inactive)
CC(C)=NO[C@@H](C)c1cn([C@H](CO)Cc2ccccc2)nn1	-1.99 (inactive)	0.423	-0.407 (inactive)	-1.7 (inactive)	-0.222 (inactive)	-1.75 (inactive)	1.54	-0.689 (inactive)	0.0692 (inactive)	0.628	0.308	0.343	1.17	0.182	-0.428	0.614	0.0209 (inactive)	0.386	0.514	-1.35 (inactive)
CCN1C(=O)[C@H]2[C@H]3[C@H](O)[C@H](O)CC(=NNC(=O)OCc4ccccc4)[C@H]3CC[C@H]2C1=O	-1.89 (inactive)	0.0931	1.26 (inactive)	0.322 (inactive)	0.364 (inactive)	0.0338 (inactive)	-0.18	0.92 (inactive)	0.424 (inactive)	0.0659	-0.365	0.888	-0.0764	-1.59	0.507	-0.559	-0.978 (inactive)	0.083	0.409	-0.218 (inactive)
C[C@H]1CC[C@H]2C(=O)N[C@H](Cc3ccccc3)C(=O)N2[C@@H]1c1ccccc1	0.584 (inactive)	-0.108	-0.189 (inactive)	0.405 (inactive)	-0.304 (inactive)	0.294 (inactive)	-0.0623	0.727 (inactive)	-0.32 (inactive)	-0.119	-0.103	0.283	0.194	-0.643	0.0185	0.399	-0.556 (inactive)	0.471	1.28	-0.232 (inactive)
